Source: PubChem BioAssay (NCATS)
Inconclusive results are not listed. A call without a number means that no potency is given here. Activity calls are given as the source filed them. The call rests on the fitted dose curve; in most records, active means well fitted curve in the direction sought with a large enough effect; inconclusive means small, poorly fitted or top-dose-only effect, or another doubt; inactive means no such curve, though single readings can be large; an effect the other way counts as inactive or inconclusive.

Tests used:
[1] = qHTS of pediatric cancer cell lines to identify multiple opportunities for drug repurposing: Primary screen for NB1643 cells (AID 1347099); further: nearly all actives have a fitted effect of over 50% in size
Method in brief: (§1)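 Cells seeded at 500-1,000 cells/well in growth media, rested 5 hours at 37 degrees C, 5% CO2, then dosed; MIPE compounds at 11-point (from 0.78 nM) and NPC at 8-point (from 0.59 nM) final concentrations. Viability by CellTiter-Glo luminescence after 48 hours.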

[2] = qHTS of pediatric cancer cell lines to identify multiple opportunities for drug repurposing: Primary screen for Rh18 cells (AID 1347102); further: nearly all actives have a fitted effect of over 65% in size
Method in brief: (§2)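 Cells (500-1,000/well) in growth media were settled 5 h at 37 degrees C, then given compounds for 48 h. Viability was read as CellTiter-Glo luminescence. Primary runs used MIPE at 11 points (0.78 nM-46 µM) and NPC at 8 points (0.59 nM-46 µM); follow-ups used 11 points.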

[3] = qHTS of pediatric cancer cell lines to identify multiple opportunities for drug repurposing: Primary screen for RD cells (AID 1347104); further: nearly all actives have a fitted effect of over 55% in size
Method in brief: as §1

[4] = qHTS of pediatric cancer cell lines to identify multiple opportunities for drug repurposing: Primary screen for MG 63 (6-TG R) cells (AID 1347105); further: nearly all actives have a fitted effect of over 50% in size
Method in brief: as §1

[5] = qHTS of pediatric cancer cell lines to identify multiple opportunities for drug repurposing: Primary screen for control Hh wild type fibroblast cells (AID 1347106); further: nearly all actives have a fitted effect of over 55% in size
Method in brief: as §2

[6] = qHTS of pediatric cancer cell lines to identify multiple opportunities for drug repurposing: Primary screen for Rh30 cells (AID 1347107); further: nearly all actives have a fitted effect of over 75% in size
Method in brief: as §2

[7] = qHTS of pediatric cancer cell lines to identify multiple opportunities for drug repurposing: Primary screen for OHS-50 cells (AID 1347103); further: nearly all actives have a fitted effect of over 40% in size
Method in brief: (§3)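 Cells (500-1,000/well) rested 5 h, then received compounds for 48 h; metabolically active cells were measured by CellTiter-Glo luminescence. Final concentrations spanned up to 46 µM (MIPE, 11-point) or 0.59 nM-46 µM (NPC, 8-point) in primary screens, 11-point in follow-ups.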

[8] = qHTS of pediatric cancer cell lines to identify multiple opportunities for drug repurposing: Primary screen for LAN-5 cells (AID 1347100)
Method in brief: as §2

[9] = qHTS of pediatric cancer cell lines to identify multiple opportunities for drug repurposing: Primary screen for BT-12 cells (AID 1347101); further: nearly all actives have a fitted effect of over 25% in size
Method in brief: as §3

[10] = qHTS of pediatric cancer cell lines to identify multiple opportunities for drug repurposing: Primary screen for Rh41 cells (AID 1347108); further: nearly all actives have a fitted effect of over 70% in size
Method in brief: as §1
Potency means the concentration at half of the fitted maximal effect.

| SMILES | Potency [1] | Potency [2] | Potency [3] | Potency [4] | Potency [5] | Potency [6] | Potency [7] | Potency [8] | Potency [9] | Potency [10] |
| --- | --- | --- | --- | --- | --- | --- | --- | --- | --- | --- |
| c1ccc(CNc2nc(N3CCOc4ccccc43)nc3c2CCCC3)cc1 | 23.5 µM (active) | inactive | inactive | inactive | inactive | inactive |  |  |  |  |
| CCCC1OC2C[C@@H]3[C@H]4CCC5=CC(=O)C=C[C@]5(C)[C@H]4C(O)C[C@]3(C)[C@]2(C(=O)CO)O1 (stereo partly drawn) | 20.9 µM (active) |  | inactive | inactive | inactive |  | inactive |  |  |  |
| COc1cc([C@H]2Oc3cc([C@H]4Oc5cc(O)cc(O)c5C(=O)[C@H]4O)ccc3O[C@H]2CO)ccc1O | 23.5 µM (active) | inactive |  |  | inactive |  | inactive |  |  |  |
| CN1C(=O)C(Cc2c[nH]c3ccccc23)NC1=S (stereo not drawn) |  | inactive | inactive | inactive | inactive | inactive | inactive | inactive | inactive |  |
| CN(CC=CC#CC(C)(C)C)Cc1cccc2ccccc12 |  | inactive | inactive | inactive | inactive | inactive | inactive | inactive | inactive | inactive |
| O=C(c1ccc(F)c(F)c1Nc1ccc(I)cc1F)N1CC(O)([C@H]2CCCCN2)C1 |  | 16.6 µM (active) | 0.526 µM (active) | 29.6 µM (active) | 16.6 µM (active) |  | 1.09 µM (active) | 0.935 µM (active) | 1.09 µM (active) | 18.7 µM (active) |
| CC(C)c1c(C(=O)Nc2ccccc2)c(-c2ccccc2)c(-c2ccc(F)cc2)n1CC[C@H](O)C[C@@H](O)CC(=O)O |  | 20.9 µM (active) | inactive | 14.8 µM (active) | inactive |  | 19.3 µM (active) | inactive | 5.44 µM (active) |  |
| C[C@@H](NC(=O)c1ncnc(N)c1Cl)c1ncc(C(=O)Nc2cc(C(F)(F)F)c(Cl)cn2)s1 | 14.8 µM (active) | inactive |  | inactive |  |  |  |  |  |  |
| Cc1ccccc1C(=O)c1ccc(Nc2ccc(Br)cc2N)cc1Cl | 20.9 µM (active) |  |  |  | inactive |  |  |  |  |  |
| CCC[C@@H](NC(=O)[C@@H]1[C@H]2CCC[C@@H]2CN1C(=O)[C@@H](NC(=O)[C@@H](NC(=O)c1cnccn1)C1CCCCC1)C(C)(C)C)C(=O)C(=O)NC1CC1 | inactive |  |  | inactive | inactive | inactive |  |  |  |  |
| C[C@@]1(c2cc(-c3cncnc3)c(F)cc2F)CCSC(N)=N1 |  | inactive | 2.09 µM (active) | inactive | inactive | inactive | 2.73 µM (active) | 3.72 µM (active) | 3.85 µM (active) | inactive |
| Cc1ccc(NC(=O)Nc2cc(C(F)(F)F)ccc2F)cc1Nc1ccc2c(c1)NC(=O)C2=Cc1ccc[nH]1 | 11.8 µM (active) |  | 18.7 µM (active) | 18.7 µM (active) | inactive |  | 27.3 µM (active) |  |  |  |
| Cc1nc(NC(=O)N2CCC[C@@H]2C(N)=O)sc1-c1csc(C(C)(C)C)n1 | 5.9 µM (active) |  | 1.66 µM (active) | 5.9 µM (active) |  | 14.8 µM (active) | 1.72 µM (active) |  |  | 11.8 µM (active) |
| Oc1ccc(C=Cc2cc(O)cc(O)c2)cc1 | 20.9 µM (active) | inactive |  | inactive | inactive | inactive |  |  |  | inactive |
| O=C(Nc1ncc(SCCN2CCCC2)s1)[C@]1(c2ccc(S(=O)(=O)C3CC3)cc2)C[C@@H]1C1CCCCC1 |  | 20.9 µM (active) | 14.8 µM (active) | 29.6 µM (active) | inactive | 20.9 µM (active) | 24.3 µM (active) | 23.5 µM (active) | 27.3 µM (active) | 18.7 µM (active) |
| Cc1ccccc1-n1c(Cn2nc(-c3cccc(O)c3)c3c(N)ncnc32)nc2cccc(C)c2c1=O | 0.833 µM (active) |  | 0.118 µM (active) |  | inactive | inactive | 0.0385 µM (active) |  |  | 3.72 µM (active) |
| CC(C)(OCc1nn(Cc2ccccc2)c2ccccc12)C(=O)O |  | inactive | inactive | inactive | inactive | inactive | inactive | inactive | inactive | inactive |
| N#CC1(c2cccc(C(=O)Nc3cc(Oc4ccc5nc(NC(=O)C6CC6)sc5n4)ccc3F)c2Cl)CC1 | inactive |  |  |  | inactive |  | 19.3 µM (active) |  |  |  |
| NCC1CCC(C(=O)O)CC1 (stereo not drawn) |  | inactive | inactive | inactive | inactive | inactive | inactive | inactive | inactive | inactive |
| COC(=O)N1CCN(Cc2cccc(NC(=O)Nc3ccc(C)nc3)c2F)CC1 |  | inactive | inactive | inactive | inactive |  |  | inactive |  |  |
| COc1ccc2ccc(=O)oc2c1CC=C(C)C |  |  |  |  | inactive | inactive | 24.3 µM (active) | 29.6 µM (active) | 24.3 µM (active) |  |
| COc1c(C)cnc(Cn2cnc3c(Cl)nc(N)nc32)c1C |  | 0.332 µM (active) |  |  |  | inactive | 0.432 µM (active) | 0.166 µM (active) |  | 1.18 µM (active) |
